Measured values as given in article PMC11062922 (Nature Chemical Biology, 2023).
Read-outs that look alike come from different tables or passages of the source.

Assays:
NUAK1 = settings: read-out: apparent Kd, n = 1
PAK4 = settings: read-out: apparent Kd, n = 1

Work on Lestaurtinib yielded a potency estimated from few doses (NUAK1; compound concentrations:100 nM and 1000 nM (sheet 'Lestaurtinib' of Supplementary Table 1),run:Lestaurtinib_02768_R3,Plate:MR028) of 48.7 nM, a potency estimated from few doses (NUAK1; compound concentrations:100 nM and 1000 nM (sheet 'Lestaurtinib' of Supplementary Table 1),run:Lestaurtinib_02795_R1,Plate:MR022) of 62.8 nM and a potency estimated from few doses (NUAK1; compound concentrations:100 nM and 1000 nM (sheet 'Lestaurtinib' of Supplementary Table 1),run:Lestaurtinib_02795_R2,Plate:MR022) of 38.6 nM. For the same substance, the potency estimated from few doses (NUAK1; compound concentrations:100 nM and 1000 nM (sheet 'Lestaurtinib' of Supplementary Table 1),run:Lestaurtinib_02795_R3,Plate:MR022) was 165 nM, the potency estimated from few doses (NUAK1; compound concentrations:100 nM and 1000 nM (sheet 'Lestaurtinib' of Supplementary Table 1),run:Lestaurtinib_02802_R1,Plate:MR029) was 72.2 nM and the potency estimated from few doses (NUAK1; compound concentrations:100 nM and 1000 nM (sheet 'Lestaurtinib' of Supplementary Table 1),run:Lestaurtinib_02802_R3,Plate:MR029) was 44.9 nM. It also gave a potency estimated from few doses (NUAK1; compound concentrations:100 nM and 1000 nM (sheet 'Lestaurtinib' of Supplementary Table 1),run:Lestaurtinib_02896_R1,Plate:MR030) of 52.5 nM, a potency estimated from few doses (NUAK1; compound concentrations:100 nM and 1000 nM (sheet 'Lestaurtinib' of Supplementary Table 1),run:Lestaurtinib_02896_R3,Plate:MR030) of 55.1 nM and a potency estimated from few doses (NUAK1; compound concentrations:100 nM and 1000 nM (sheet 'Lestaurtinib' of Supplementary Table 1),run:Lestaurtinib_03172_R2,Plate:MR031) of 66.5 nM. It also gave a potency estimated from few doses (NUAK1; compound concentrations:100 nM and 1000 nM (sheet 'Lestaurtinib' of Supplementary Table 1),run:Lestaurtinib_03172_R3,Plate:MR031) of 62.7 nM, a potency estimated from few doses (NUAK1; compound concentrations:100 nM and 1000 nM (sheet 'Lestaurtinib' of Supplementary Table 1),run:Lestaurtinib_03252_R1,Plate:MR032) of 51.7 nM and a potency estimated from few doses (PAK4; compound concentrations:100 nM and 1000 nM (sheet 'Lestaurtinib' of Supplementary Table 1),run:Lestaurtinib_02339_R1,Plate:MR001) of 32.7 nM. It also gave a potency estimated from few doses (PAK4; compound concentrations:100 nM and 1000 nM (sheet 'Lestaurtinib' of Supplementary Table 1),run:Lestaurtinib_02339_R2,Plate:MR001) of 36.1 nM, a potency estimated from few doses (PAK4; compound concentrations:100 nM and 1000 nM (sheet 'Lestaurtinib' of Supplementary Table 1),run:Lestaurtinib_02364_R1,Plate:MR002) of 32 nM and a potency estimated from few doses (PAK4; compound concentrations:100 nM and 1000 nM (sheet 'Lestaurtinib' of Supplementary Table 1),run:Lestaurtinib_02364_R2,Plate:MR002) of 32.9 nM. It also gave a potency estimated from few doses (PAK4; compound concentrations:100 nM and 1000 nM (sheet 'Lestaurtinib' of Supplementary Table 1),run:Lestaurtinib_02364_R3,Plate:MR002) of 35.1 nM, a potency estimated from few doses (PAK4; compound concentrations:100 nM and 1000 nM (sheet 'Lestaurtinib' of Supplementary Table 1),run:Lestaurtinib_02367_R1,Plate:MR003) of 29.7 nM and a potency estimated from few doses (PAK4; compound concentrations:100 nM and 1000 nM (sheet 'Lestaurtinib' of Supplementary Table 1),run:Lestaurtinib_02367_R2,Plate:MR003) of 33.6 nM. The potency estimated from few doses (PAK4; compound concentrations:100 nM and 1000 nM (sheet 'Lestaurtinib' of Supplementary Table 1),run:Lestaurtinib_02367_R3,Plate:MR003) was 35.8 nM, the potency estimated from few doses (PAK4; compound concentrations:100 nM and 1000 nM (sheet 'Lestaurtinib' of Supplementary Table 1),run:Lestaurtinib_02381_R1,Plate:MR004) was 31 nM and the potency estimated from few doses (PAK4; compound concentrations:100 nM and 1000 nM (sheet 'Lestaurtinib' of Supplementary Table 1),run:Lestaurtinib_02381_R3,Plate:MR004) was 30 nM. The potency estimated from few doses (PAK4; compound concentrations:100 nM and 1000 nM (sheet 'Lestaurtinib' of Supplementary Table 1),run:Lestaurtinib_02407_R2,Plate:MR005) was 28.6 nM, the potency estimated from few doses (PAK4; compound concentrations:100 nM and 1000 nM (sheet 'Lestaurtinib' of Supplementary Table 1),run:Lestaurtinib_02407_R3,Plate:MR005) was 34.5 nM and the potency estimated from few doses (PAK4; compound concentrations:100 nM and 1000 nM (sheet 'Lestaurtinib' of Supplementary Table 1),run:Lestaurtinib_02422_R1,Plate:MR006) was 44.2 nM. For the same substance, the potency estimated from few doses (PAK4; compound concentrations:100 nM and 1000 nM (sheet 'Lestaurtinib' of Supplementary Table 1),run:Lestaurtinib_02422_R2,Plate:MR006) was 20.2 nM, the potency estimated from few doses (PAK4; compound concentrations:100 nM and 1000 nM (sheet 'Lestaurtinib' of Supplementary Table 1),run:Lestaurtinib_02438_R2,Plate:MR008) was 30.6 nM and the potency estimated from few doses (PAK4; compound concentrations:100 nM and 1000 nM (sheet 'Lestaurtinib' of Supplementary Table 1),run:Lestaurtinib_02443_R2,Plate:MR009) was 31.9 nM. For the same substance, the potency estimated from few doses (PAK4; compound concentrations:100 nM and 1000 nM (sheet 'Lestaurtinib' of Supplementary Table 1),run:Lestaurtinib_02443_R3,Plate:MR009) was 33.2 nM, the potency estimated from few doses (PAK4; compound concentrations:100 nM and 1000 nM (sheet 'Lestaurtinib' of Supplementary Table 1),run:Lestaurtinib_02482_R2,Plate:MR011) was 36.2 nM and the potency estimated from few doses (PAK4; compound concentrations:100 nM and 1000 nM (sheet 'Lestaurtinib' of Supplementary Table 1),run:Lestaurtinib_02487_R2,Plate:MR012) was 38.6 nM. It also gave a potency estimated from few doses (PAK4; compound concentrations:100 nM and 1000 nM (sheet 'Lestaurtinib' of Supplementary Table 1),run:Lestaurtinib_02487_R3,Plate:MR012) of 39.1 nM, a potency estimated from few doses (PAK4; compound concentrations:100 nM and 1000 nM (sheet 'Lestaurtinib' of Supplementary Table 1),run:Lestaurtinib_02496_R1,Plate:MR013) of 33 nM and a potency estimated from few doses (PAK4; compound concentrations:100 nM and 1000 nM (sheet 'Lestaurtinib' of Supplementary Table 1),run:Lestaurtinib_02496_R2,Plate:MR013) of 30.6 nM. It also gave a potency estimated from few doses (PAK4; compound concentrations:100 nM and 1000 nM (sheet 'Lestaurtinib' of Supplementary Table 1),run:Lestaurtinib_02496_R3,Plate:MR013) of 35.4 nM, a potency estimated from few doses (PAK4; compound concentrations:100 nM and 1000 nM (sheet 'Lestaurtinib' of Supplementary Table 1),run:Lestaurtinib_02566_R1,Plate:MR014) of 27.9 nM and a potency estimated from few doses (PAK4; compound concentrations:100 nM and 1000 nM (sheet 'Lestaurtinib' of Supplementary Table 1),run:Lestaurtinib_02566_R2,Plate:MR014) of 31 nM. For the same substance, the potency estimated from few doses (PAK4; compound concentrations:100 nM and 1000 nM (sheet 'Lestaurtinib' of Supplementary Table 1),run:Lestaurtinib_02566_R3,Plate:MR014) was 38.2 nM.
